Most compounds without a hit are left out; they make up all but 18% or so of the library.
TDP1 inh – inhibitors of human tyrosyl-DNA phosphodiesterase TDP1; Q9NUW8; recombinant TDP1, AlphaScreen DNA substrate cleavage; Potency, µM (top dose mostly 130 µM), without a hit: top-dose activity change, negative = inhibition, most hits filed as inhibitors; 0.28% of 350,000 active; AID 485290; also: potency is read from the fitted curve at half-maximal effect; % is scaled to controls: 0 for no effect and ±100 for the full control effect; nearly all actives have a fitted effect of over 40% in size
Target sequence (Q9NUW8 whole entry, looked up): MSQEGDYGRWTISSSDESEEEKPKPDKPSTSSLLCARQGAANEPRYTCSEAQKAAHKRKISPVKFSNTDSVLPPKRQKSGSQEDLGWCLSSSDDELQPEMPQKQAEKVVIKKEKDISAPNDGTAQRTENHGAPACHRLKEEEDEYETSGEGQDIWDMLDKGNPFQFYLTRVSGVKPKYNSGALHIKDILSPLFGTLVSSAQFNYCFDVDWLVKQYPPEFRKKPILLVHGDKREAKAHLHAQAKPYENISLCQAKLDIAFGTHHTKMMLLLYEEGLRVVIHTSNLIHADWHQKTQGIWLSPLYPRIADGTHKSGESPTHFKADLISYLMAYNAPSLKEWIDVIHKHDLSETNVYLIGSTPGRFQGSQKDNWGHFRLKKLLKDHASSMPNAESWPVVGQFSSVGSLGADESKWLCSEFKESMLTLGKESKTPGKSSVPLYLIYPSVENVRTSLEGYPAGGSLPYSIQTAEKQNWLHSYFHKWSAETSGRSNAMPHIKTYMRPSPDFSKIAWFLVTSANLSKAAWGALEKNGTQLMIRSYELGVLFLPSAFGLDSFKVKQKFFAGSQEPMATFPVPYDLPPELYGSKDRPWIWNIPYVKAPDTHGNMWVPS
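Steps: enzyme plus compound, 15 min RT; add biotin/phosphotyrosine-FITC oligonucleotide (15 nM final), react 5 min; add donor/acceptor beads (10 ug/ml final), 10 min; read AlphaScreen. Tdp1 at 1 nM final.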
DT40 TDP1 no CPT – qHTS for Inhibitors of human tyrosyl-DNA phosphodiesterase 1 (TDP1): qHTS in cells in absence of CPT; Potency, µM (series often up to 46.2 µM), for the others: at the top dose activity change, negative = growth inhibition, most hits filed as inhibitors; 15% of 420,000 active; DT40 Tdp1-/- hTDP1 cells, no CPT, ATP luminescence, 48 h; also: potency is read from the fitted curve at half-maximal effect; % is scaled to controls: 0 for no effect and ±100 for the full control effect; nearly all actives have a fitted effect of over 55% in size
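Camptothecin absent (DMSO only). Human TDP1-complemented DT40 knockout cells, 400 cells/well, 37 °C for minimum 48 hr; ATP measured via CellTiter-Glo, 30 min dark incubation, luminescence.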
TGFb inhibitor – blocks TGF-b signaling; Potency, µM (top dose mostly 46.1 µM), inactives show top-dose activity, negative = inhibition, hits mostly inhibitors; 1.2% of 410,000 active; HepG2 CAGA-GFP TGF-b/SMAD3 reporter, GFP fluorescence, 18 h; TGF-beta stimulated, 500 pg/mL final; also: potency is read from the fitted curve at half-maximal effect; % is scaled to controls: 0 for no effect and ±100 for the full control effect; nearly all actives have a fitted effect of over 65% in size
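Inhibition of TGF-beta-driven CAGA-GFP reporter expression in HEPG2 cells is measured by cellular GFP fluorescence after 18 h stimulation with 500 pg/mL recombinant TGF-beta in 1% FBS medium at 37 degrees C.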
HepG2 viability – HepG2 cytotoxicity, counter-screen for TGF-b inhibitors | HepG2 CAGA-GFP viability, ATP luminescence, 18 h | Potency, µM (series often up to 46.1 µM), for the others: at the top dose activity change, negative = cytotoxicity, hits mostly cytotoxic | 0.76% of 410,000 active; also: potency is read from the fitted curve at half-maximal effect
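HepG2 CAGA-GFP cells (1000/well, DMEM with 1% FBS) received compound, then TGF-beta at 500 pg/mL final, and were incubated 18 hours at 37 degrees C. Viability was read by CellTiter-Glo luminescence. Media-only wells were set as complete cell-killing and DMSO as no toxicity.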
IL1B secr inh – inflammasome signaling inhibition, IL-1 beta readout; THP-1 LPS/ATP IL-1B secretion, AlphaLISA, 16 h; hits give low values; activity change, % at 57.5 µM; 4.7% of 360,000 active; AID 743279; in the data active = activity change below about -50%; inconclusive = mostly about -30% to -49%; also: % is scaled to controls: 0 for no effect and ±100 for the full control effect
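Secreted IL-1B measured by AlphaLISA bead assay after 16 h compound exposure of THP-1 cells; compounds (final up to 57.5 uM) added 1 h before LPS (250 ng/mL) and ATP (1.25 mM) stimulation; lower signal means less secretion.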
DT40 TDP1 CPT – DT40-hTDP1 cell growth loss with CPT; chicken DT40 Tdp1-/-;hTDP1 cells + 20 nM CPT, ATP luminescence, 48 h; Potency, µM (titrated, usually from 46.2 µM), for the others: at the top dose activity change, negative = growth inhibition, actives largely listed as inhibitors; 12% of 420,000 active; also: potency is read from the fitted curve at half-maximal effect; % is scaled to controls: 0 for no effect and ±100 for the full control effect; nearly all actives have a fitted effect of over 55% in size
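Chicken DT40 Tdp1-/- cells stably complemented with human TDP1 were seeded at 400 cells/well in medium containing 20 nM camptothecin, exposed to pin-transferred compounds, and grown at 37 °C for at least 48 hr. Viability was read as ATP luminescence.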
Active calls of the source: *; ? = inconclusive; / = not tested or not shown; [ ] = dose if it differs, or a comment. Unless noted, calls follow the shape of the dose curve; as a rule, active = well fitted curve in the direction sought with a large enough effect; inconclusive = small, poorly fitted or top-dose-only effect, or another doubt; inactive = no such curve, though single readings can be large; an effect the other way counts as inactive or inconclusive.

SMILES	TDP1 inh	DT40 TDP1 no CPT	TGFb inhibitor	HepG2 viability	IL1B secr inh	DT40 TDP1 CPT
COc1ccc(OC)c(NC(=O)c2cc3oc4ccccc4c3cc2O)c1	-3%	16µM*	-15%	-9%	31	?
Cc1cc(NC(=O)CN2C(=O)NC3(CCCCCC3)C2=O)ccc1Br	-1%	21µM*	-4%	-23%	-13	?
CCCCNC(=O)C1(NC(=O)Nc2ccc(C)cc2)CCCCC1	10%	?	9%	7%	-2	7.3µM*
CCC(=O)Oc1ccc(-c2nc3ccccc3c(=O)o2)cc1	-1%	-12%	12%	-42%	/	-24%
CCOc1ccc(NC(=O)CN2CC(c3ccccc3)CC2=O)cc1 (stereo not given)	3%	9%	12%	-1%	-5	8%
O=C(CSc1nccn1Cc1ccccc1)NCc1ccccc1	5%	1%	7%	3%	-4	-1%
CCOC(=O)c1[nH]c(C)c(C(=O)OC(C)C(=O)Nc2ncc(Cl)cc2Cl)c1C (stereo not given)	-4%	?	3%	-6%	-17	18µM*
CC1CCCC(NC(=O)CN2C(=O)NC(c3ccccc3)(c3ccccc3)C2=O)C1C (stereo not given)	-3%	?	-24%	-17%	-17	?
COc1ccc(CS(=O)(=O)CC(C)(O)c2ccccc2)cc1 (stereo not given)	/	-1%	5%	-5%	-4	-18%
Cc1ccc(S(=O)(=O)c2cn(C)c3cc(N4CCN(c5ccccc5)CC4)c(F)cc3c2=O)cc1	2%	7.3µM*	-24%	-2%	/	?
O=C(COC(=O)c1cccc([N+](=O)[O-])c1)c1ccc(OCc2ccccc2)cc1	5%	13µM*	0%	7%	-12	?
CCOc1ccc(CCNC(=O)COC(=O)c2ccc(Br)o2)cc1OCC	-1%	-8%	20%	27%	-7	-5%
CN(C)CCNC(=O)c1ccc(Cn2c(=O)c3cccn3c3cccnc32)cc1	-3%	?	-20%	-27%	/	?
COc1ccc(-n2ccnc2CN2CCCC(CO)(Cc3cccc(OC)c3)C2)cc1 (stereo not given)	/	26µM*	?	-29%	2	?
Cc1cc(C)cc(N2C(=O)N(CC(=O)c3ccc(Br)cc3)c3ccccc3S2(=O)=O)c1	5%	-18%	-16%	0%	/	-4%
Cc1nc2c(c(C)nn2-c2ccccc2)c(C)c1CCC(=O)Nc1ccc(CN2CCCC2)cc1	8%	?	?	-200%	-97*	16µM*
Cc1nc(N2CCN(c3ccccc3F)CC2)[nH]c(=O)c1C	/	?	-3%	-12%	-15	?
O=C(CNS(=O)(=O)c1ccccc1)OCC(=O)c1ccc([N+](=O)[O-])cc1	-11%	?	-15%	1%	0	21µM*
CCCCOC(=O)c1ccc(NC(=O)CSc2nc3c(c(=O)[nH]2)CCCC3)cc1	3%	13µM*	-1%	0%	/	?
COc1cccc(-c2nnc3n2N=C(c2cc(OC)ccc2OC)CS3)c1	4%	15µM*	2%	-3%	?	?
CCC(C)[C@H]1COCCS(=O)(=O)N1Cc1ccccc1F (stereo not given in full)	/	?	?	-19%	7	?
CCCCCCSc1ccc(-c2nc3cnccn3c2NC2CCCCC2)cc1	/	?	/	/	14	?
COc1cccc(/C=C/C(=O)OCC(=O)NCc2ccco2)c1	50µM*	-14%	-1%	-14%	0	-6%
CCOC(=O)C1=C(C)N(c2ccc(C)cc2)C(=O)/C1=C\c1ccc(O)c(OC)c1	/	21µM*	?	-80%	0	15µM*
COc1ccc(CNc2nc(SCc3cc(=O)n4cc(Cl)ccc4n3)nc3ccccc23)cc1	5%	21µM*	-1%	-4%	19	13µM*
SMILES	TDP1 inh	DT40 TDP1 no CPT	TGFb inhibitor	HepG2 viability	IL1B secr inh	DT40 TDP1 CPT
CN(Cc1cccc(F)c1)C(=O)C1CC(=O)N(c2ccc3c(c2)OCCO3)C1 (stereo not given)	1%	-14%	-9%	-2%	-10	?
O=C(CCn1cnc2ccccc21)N/N=C/c1ccccc1O	5%	23µM*	-13%	-34%	253	?
COc1ccc2c(c1)OC/C(=C/c1ccc(O)c(O)c1)C2=O	5%	2.6µM*	/	/	/	3.3µM*
Cc1ccc([C@H]2C[C@H](n3cc(C4CC4)nn3)[C@@H](O)CN2CC2CCCCC2)cc1	/	18µM*	?	-70%	-13	?
O=C(Nc1ccccc1C(=O)N1CCCCC1)c1cccs1	2%	16%	-3%	1%	0	13%
COc1ccccc1-c1nc(S(=O)(=O)c2ccccc2)c(N2CCCCC2)o1	/	?	-6%	3%	-15	?
CCOc1ccc(NC(=O)N(Cc2c[nH]c3ccccc23)C2CCCCCC2)cc1	7%	?	-18%	-26%	/	9.2µM*
O=C(NCCCN1CCOCC1)c1cc(-c2ccccc2)nc2ccccc12	/	-29%	1%	-22%	-8	1%
COc1cccc(CN2C(=O)c3ccccc3Sc3ccc(C(=O)N(C)Cc4ccccc4)cc32)c1	5%	18µM*	?	4%	/	?
COC(=O)c1c(SC)nc2ccccc2c1OCc1ccc(Cl)cc1	/	?	?	-14%	/	?
C[C@@]12CCC=C[C@H]1[C@H](c1ccc(/C=C/c3ccccc3)cc1F)N(Cc1ccccc1)C2=O	-1%	21µM*	-18%	6%	-19	15µM*

High-throughput results (PubChem)
